PubChem BioAssay (NCATS)
Records with an inconclusive call do not appear. Entries that show only a call come without a potency. The source made the active and inactive calls. The call rests on the fitted dose curve; in most records, active means well fitted curve in the direction sought with a large enough effect; inconclusive means small, poorly fitted or top-dose-only effect, or another doubt; inactive means no such curve, though single readings can be large; an effect the other way counts as inactive or inconclusive.

Assays:
[1] = S16 Schwann cell viability assay (CellTiter-Glo assay) (AID 624031);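 further: native untransfected S16 rat Schwann cells; nearly all actives have a fitted effect of over 70% in size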
Summary of the method: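 Counter-screen for cytotoxicity: parental S16 rat Schwann cells lacking the PMP22 reporters, treated 24 h with compound, viability from cellular ATP by CellTiter-Glo luminescence, normalized to DMSO (0%) and no-cell wells.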

[2] = system: 3D7; experiment: qHTS profiling for inhibitors of Plasmodium falciparum proliferation (AID 504749); further: nearly all actives have a fitted effect of over 60% in size; further: potency means the concentration at half of the fitted maximal effect; settings: P. falciparum in erythrocytes, SYBR Green DNA, 72 h; series mostly up to 12.8 µM
Summary of the method: (§1)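 Quantitative HTS: compounds pinned into medium, infected erythrocytes added (0.3% parasitemia, 2.5% hematocrit), 72 h culture at 37 C under 5% CO2. Saponin/Triton lysis with SYBR Green I, overnight RT, then fluorescence read.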

[3] = system: AS120; experiment: as above; settings: P. falciparum in erythrocytes, SYBR Green DNA, 72 h; series mostly up to 12.8 µM
Summary of the method: as §1

[4] = system: CP185; experiment: as above; settings: P. falciparum in erythrocytes, SYBR Green DNA, 72 h; series mostly up to 12.8 µM
Summary of the method: as §1

[5] = system: CP191; experiment: as above; settings: P. falciparum in erythrocytes, SYBR Green DNA, 72 h; series mostly up to 12.8 µM
Summary of the method: as §1

[6] = system: CP192; experiment: as above; settings: P. falciparum in erythrocytes, SYBR Green DNA, 72 h; series mostly up to 12.8 µM
Summary of the method: as §1

[7] = system: CP217; experiment: as above; settings: P. falciparum in erythrocytes, SYBR Green DNA, 72 h; series mostly up to 12.8 µM
Summary of the method: as §1

[8] = system: CP237; experiment: as above; settings: P. falciparum in erythrocytes, SYBR Green DNA, 72 h; series mostly up to 12.8 µM
Summary of the method: as §1

[9] = system: CP250; experiment: as above; settings: P. falciparum in erythrocytes, SYBR Green DNA, 72 h; series mostly up to 12.8 µM
Summary of the method: as §1

[10] = system: CP252; experiment: as above; settings: P. falciparum in erythrocytes, SYBR Green DNA, 72 h; series mostly up to 12.8 µM
Summary of the method: as §1

[11] = system: CP266; experiment: as above; settings: P. falciparum in erythrocytes, SYBR Green DNA, 72 h; series mostly up to 12.8 µM
Summary of the method: as §1

[12] = system: CP325; experiment: as above; settings: P. falciparum in erythrocytes, SYBR Green DNA, 72 h; series mostly up to 12.8 µM
Summary of the method: as §1

[13] = system: CP329; experiment: as above; settings: P. falciparum in erythrocytes, SYBR Green DNA, 72 h; series mostly up to 12.8 µM
Summary of the method: as §1

[14] = system: DFO2036; experiment: as above; settings: P. falciparum in erythrocytes, SYBR Green DNA, 72 h; series mostly up to 12.8 µM
Summary of the method: as §1

[15] = system: DIV14; experiment: as above; settings: P. falciparum in erythrocytes, SYBR Green DNA, 72 h; series mostly up to 12.8 µM
Summary of the method: as §1

[16] = system: ECU; experiment: as above; settings: P. falciparum in erythrocytes, SYBR Green DNA, 72 h; series mostly up to 12.8 µM
Summary of the method: as §1

[17] = system: HB3; experiment: as above; settings: P. falciparum in erythrocytes, SYBR Green DNA, 72 h; series mostly up to 12.8 µM
Summary of the method: as §1

[18] = system: ICS; experiment: as above; settings: P. falciparum in erythrocytes, SYBR Green DNA, 72 h; series mostly up to 12.8 µM
Summary of the method: as §1

[19] = system: N140; experiment: as above; settings: P. falciparum in erythrocytes, SYBR Green DNA, 72 h; series mostly up to 12.8 µM
Summary of the method: as §1

[20] = system: PC15; experiment: as above; settings: P. falciparum in erythrocytes, SYBR Green DNA, 72 h; series mostly up to 12.8 µM
Summary of the method: as §1

| Structure (SMILES) | outcome [1] | Potency [2] | Potency [3] | Potency [4] | Potency [5] | Potency [6] | Potency [7] | Potency [8] | Potency [9] | Potency [10] | Potency [11] | Potency [12] | Potency [13] | Potency [14] | Potency [15] | Potency [16] | Potency [17] | Potency [18] | Potency [19] | Potency [20] |
| --- | --- | --- | --- | --- | --- | --- | --- | --- | --- | --- | --- | --- | --- | --- | --- | --- | --- | --- | --- | --- |
| CC1=C(C(=O)O)N2C(=O)[C@@H](NC(=O)[C@@H](N)c3ccc(O)cc3)[C@@H]2SC1 | inactive | inactive | inactive | inactive | inactive | inactive | inactive | inactive | inactive | inactive | inactive | inactive | inactive | inactive | inactive | inactive | inactive | inactive | inactive | inactive |
| O[C@@](CCN1CCCC1)(c1ccccc1)C1CCCCC1 | inactive | inactive |  | inactive | inactive | inactive | inactive | inactive | inactive | inactive | inactive |  |  | inactive | 2.87 µM (active) | inactive | inactive |  |  |  |
| NC[C@@H]1O[C@H](O[C@H]2[C@H](O)[C@H](O[C@@H]3O[C@H](CO)[C@@H](O)[C@H](N)[C@@H]3O)[C@@H](N)C[C@H]2N)[C@@H](O)[C@H](O)[C@@H]1O | inactive | inactive | inactive | inactive | inactive | inactive | inactive | inactive | inactive | inactive | inactive | inactive | inactive | inactive | inactive | inactive | inactive | inactive | inactive | inactive |
| CN[C@H]1[C@@H](O)[C@@H](NC)[C@@H]2O[C@@]3(O)C(=O)C[C@@H](C)O[C@H]3O[C@H]2[C@H]1O | inactive | inactive | inactive | inactive | inactive | inactive | inactive | inactive | inactive | inactive | inactive | inactive | inactive | inactive | inactive | inactive | inactive | inactive | inactive | inactive |
| CC(=O)OCC(=O)[C@@]12OC(C)(C)O[C@@H]1C[C@H]1[C@H]3C[C@H](F)C4=CC(=O)C=C[C@@]4(C)[C@]3(F)[C@H](O)C[C@@]12C | inactive | inactive | inactive | inactive | inactive | inactive | inactive | inactive | inactive | inactive | inactive | inactive | inactive | inactive | inactive | inactive | inactive | inactive | inactive | inactive |
| NC[C@@H]1O[C@H](O[C@@H]2[C@H](O[C@@H]3O[C@H](CO)[C@@H](O)[C@@H]3O)[C@@H](O)[C@@H](N)C[C@H]2N)[C@@H](N)[C@H](O)[C@@H]1O | inactive | inactive | inactive | inactive | inactive | inactive | inactive | inactive | inactive | inactive | inactive | inactive | inactive | inactive | inactive | inactive | inactive | inactive | inactive | inactive |
| c1ccc2c(c1)CCC[C@@H]2C1=NCCN1 | inactive | inactive | inactive | inactive | inactive | inactive | inactive | inactive | inactive | inactive | inactive | inactive | inactive | inactive | inactive | inactive | inactive | inactive | inactive | inactive |
| CCN[C@@H]1C[C@H](N)[C@H](O[C@H]2OC(CN)=CC[C@H]2N)[C@@H](O)[C@H]1O[C@H]1OC[C@@](C)(O)[C@@H](NC)[C@@H]1O | inactive | inactive | inactive | inactive | inactive | inactive | inactive | inactive | inactive | inactive | inactive | inactive | inactive | inactive | inactive | inactive | inactive | inactive | inactive | inactive |
| Clc1ccc([C@H](Cn2ccnc2)OCc2csc3c(Cl)cccc23)c(Cl)c1 | inactive | 3.55 µM (active) | 2.51 µM (active) |  |  |  |  | 3.16 µM (active) |  |  | inactive |  |  |  | 5.1 µM (active) | 3.98 µM (active) |  | 2 µM (active) | 3.98 µM (active) |  |
| CCOC(=O)Oc1c(OC)cc(C(=O)O[C@H]2C[C@H]3CN4CCc5c([nH]c6cc(OC)ccc56)[C@@H]4C[C@H]3[C@@H](C(=O)OC)[C@@H]2OC)cc1OC |  | 3.16 µM (active) | 3.55 µM (active) |  |  |  |  | 3.16 µM (active) |  |  |  |  |  |  | 5.73 µM (active) |  |  | 2.82 µM (active) | 3.55 µM (active) |  |
| CN1CCN([C@@H](c2ccccc2)c2ccc(Cl)cc2)CC1 |  | inactive |  | inactive | inactive | inactive | inactive | inactive | inactive | inactive | inactive | inactive | inactive | inactive | 2.28 µM (active) | inactive | inactive | 3.16 µM (active) | inactive | inactive |
| CN(C)CCn1nnnc1SCC1=C(C(=O)O)N2C(=O)[C@@H](NC(=O)Cc3csc(N)n3)[C@@H]2SC1 | inactive | inactive | inactive | inactive |  | inactive | inactive | inactive | inactive | inactive | inactive | inactive | inactive |  |  |  |  | 2.51 µM (active) |  |  |
| CC(C)NC[C@H]1CCc2cc(CO)c([N+](=O)[O-])cc2N1 | inactive | inactive | inactive | inactive | inactive | inactive | inactive | inactive | inactive | inactive | inactive | inactive | inactive | inactive | inactive | inactive | inactive | inactive | inactive | inactive |
| NS(=O)(=O)c1cc2c(cc1Cl)N[C@@H](C(Cl)Cl)NS2(=O)=O | inactive | inactive | inactive | inactive | inactive | inactive | inactive | inactive | inactive | inactive | inactive | inactive | inactive | inactive | inactive | inactive | inactive | inactive | inactive | inactive |
| CC1(C)O[C@H]2C[C@@H]3[C@H]4CCC5=CC(=O)CC[C@@]5(C)[C@]4(F)[C@@H](O)C[C@@]3(C)[C@@]2(C(=O)CCl)O1 | inactive | 3.98 µM (active) | 3.98 µM (active) |  | 3.16 µM (active) |  | 2.24 µM (active) |  | 3.98 µM (active) | 3.55 µM (active) | inactive |  | inactive |  | 5.1 µM (active) | inactive |  | 0.891 µM (active) | 2.51 µM (active) | 3.55 µM (active) |
| CCN(CC)[C@@H](C)CN1c2ccccc2Sc2ccccc21 | inactive |  |  | inactive |  | inactive |  |  |  |  | inactive | inactive | inactive | inactive |  |  | inactive |  |  | inactive |
| CO[C@]1(NC(=O)[C@H](C(=O)O)c2ccc(O)cc2)C(=O)N2C(C(=O)O)=C(CSc3nnnn3C)CO[C@H]21 | inactive | inactive | inactive | inactive | inactive | inactive | inactive | inactive | inactive | inactive | inactive | inactive | inactive | inactive | inactive | inactive | inactive | inactive | inactive | inactive |
| Cc1ccc(S(=O)(=O)NC(=O)NN2C[C@H]3CCC[C@@H]3C2)cc1 | inactive | inactive | inactive | inactive | inactive | inactive | inactive | inactive | inactive | inactive | inactive | inactive | inactive | inactive | inactive | inactive | inactive | inactive | inactive | inactive |
| CC=C(/C(=C/C)c1ccc(O)cc1)c1ccc(O)cc1 | inactive | inactive | inactive | inactive | inactive | inactive | inactive | inactive | inactive | inactive | inactive | inactive | inactive | inactive | inactive | inactive | inactive | inactive | inactive | inactive |
| CCCC[C@H](CC)CN1CN(C[C@@H](CC)CCCC)CC(C)(N)C1 | inactive | inactive | inactive | inactive | inactive | inactive | inactive |  | inactive | inactive | inactive | inactive | inactive | inactive | inactive | inactive | inactive | 4.47 µM (active) | inactive | inactive |
| C[N+]12CCC(CC1)[C@@H](OC(=O)C(O)(c1ccccc1)c1ccccc1)C2 | inactive | inactive | inactive | inactive | inactive | inactive | inactive | inactive | inactive | inactive | inactive | inactive | inactive | inactive |  | inactive | inactive | inactive | inactive | inactive |
| NS(=O)(=O)c1cc2c(cc1C(F)(F)F)N[C@H](Cc1ccccc1)NS2(=O)=O | inactive | inactive | inactive | inactive | inactive | inactive | inactive | inactive | inactive | inactive | inactive | inactive | inactive | inactive | inactive | inactive | inactive | inactive | inactive | inactive |
| CCC(=O)[C@@]1(C)[C@H](C)C[C@@H]2[C@@H]3CCC4=CC(=O)C=C[C@@]4(C)[C@H]3[C@H](O)C[C@]21C | inactive |  | inactive | inactive | inactive | inactive | inactive | 3.55 µM (active) | inactive | inactive | inactive | inactive | inactive | inactive | inactive | inactive | inactive | 3.55 µM (active) |  | inactive |
